Measured values reported in PubChem BioAssay (NCATS).
Inconclusive results are not listed. The list shows a part of the results. Active and inactive are the calls of the source. Unless noted, the call rests on the fitted dose curve; in most records, active means well fitted curve in the direction sought with a large enough effect; inconclusive means small, poorly fitted or top-dose-only effect, or another doubt; inactive means no such curve, though single readings can be large; an effect the other way counts as inactive or inconclusive.

How the values were obtained:
[1] = biological target: DNA polymerase iota (Homo sapiens) (UniProt Q9UNA4); experiment: qHTS for Inhibitors of Polymerase Iota: Confirmatory Assay for Cherry-picked Compounds (AID 720496); settings: Pol iota primer extension, TAMRA/BHQ fluorescence; further: potency means the concentration at half of the fitted maximal effect
Procedure, shortened: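 Kinetic fluorescence, 0 → 10 min, ex 525/em 598 nm. Pol iota 10 nM, 15 min RT preincubation with compound, then 50 nM (final) TAMRA/BHQ-2 primer-template substrate.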

[2] = biological target: DNA polymerase kappa (Homo sapiens) (UniProt Q9UBT6); experiment: qHTS for Inhibitors of Polymerase Kappa: Confirmatory Assay for Cherry-picked Compounds (AID 720501); settings: purified Pol-kappa, fluorescent strand-displacement substrate; further: potency means the concentration at half of the fitted maximal effect
Procedure, shortened: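 Human Pol-kappa, dispensed at 10 nM, was preincubated with compounds for 15 min at room temperature. Reactions were started with primer/template substrate (50 nM final) carrying a TAMRA reporter strand and BHQ-2-quenched template, and fluorescence (ex 525/em 598 nm) was read at 0 and 10 min.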

[3] = biological target: DNA polymerase eta (Homo sapiens) (UniProt Q9Y253); experiment: qHTS for Inhibitors of Polymerase Eta: Confirmatory Assay for Cherry-picked Compounds (AID 720502); settings: Pol eta primer extension, TAMRA/BHQ fluorescence, 10 min; further: potency means the concentration at half of the fitted maximal effect
Procedure, shortened: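 10 nM Pol eta + cpd, 15 min RT; start w/ 50 nM final primer/TAMRA-reporter/BHQ-2-template substrate; kinetic read 0 and 10 min, ex 525/em 598 nm. Buffer-only wells = negative control.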

[4] = biological target: Bifunctional 3'-5' exonuclease/ATP-dependent helicase WRN (Homo sapiens) (UniProt Q14191); experiment: qHTS for Inhibitors of WRN Helicase: Confirmatory Assay for Cherry-picked Compounds. (AID 720497); settings: WRN helicase DNA unwinding, fluorescence kinetic; series mostly up to 57.1 µM; further: potency means the concentration at half of the fitted maximal effect; nearly all actives have a fitted effect of over 65% in size
Procedure, shortened: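 Confirmatory retest of cherry-picked hits in 1536-well format. Enzyme (20 nM final) sat with compound for 15 min at room temperature before forked duplex substrate (100 nM) and ATP (2 mM) were added, and unwinding was followed kinetically by red fluorescence.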

[5] = biological target: RecQ-like DNA helicase BLM (Homo sapiens) (UniProt P54132); experiment: qHTS for Inhibitors of WRN Helicase: BLM Helicase Counterscreen for WRN Inhibitors (AID 720503); settings: Recombinant BLM helicase DNA unwinding, red fluorescence; series mostly up to 57.1 µM; further: potency means the concentration at half of the fitted maximal effect; nearly all actives have a fitted effect of over 60% in size
Procedure, shortened: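 BLM (1 nM) was preincubated with compounds for 15 min at room temperature in Tris-HCl pH 8.0, 50 mM NaCl, 2 mM MgCl2 buffer. Unwinding started with 100 nM DNA and 2 mM ATP (final); red fluorescence was read twice, 15 min apart.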

[6] = biological target: Cytochrome P450 2C9 (Homo sapiens) (UniProt P11712); experiment: qHTS Assay for Inhibitors and Substrates of Cytochrome P450 2C9 (AID 883); settings: recombinant CYP2C9, luciferin-H luminescence, 60 min; series mostly up to 11.4 µM; further: nearly all actives have a fitted effect of over 60% in size; further: potency means the concentration at half of the fitted maximal effect; on activity change, negative = inhibition: on the % scale 0 is the no-effect control and ±100 the full control effect
Procedure, shortened: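 A luminogenic readout tracked human CYP2C9 (10nM) converting deoxyluciferin (100uM, at KM) in 25mM KPO4 during 60 min at 37C with regenerated NADPH. Values normalized to 57uM sulphaphenazole as complete inhibition.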

[7] = biological target: Cytochrome P450 3A4 (Homo sapiens) (UniProt P08684); experiment: qHTS Assay for Inhibitors and Substrates of Cytochrome P450 3A4 (AID 884); settings: recombinant CYP3A4, Luciferin-PPXE luminescence; series mostly up to 57.1 µM; further: nearly all actives have a fitted effect of over 50% in size; further: potency means the concentration at half of the fitted maximal effect; on activity change, negative = inhibition: on the % scale 0 is the no-effect control and ±100 the full control effect
Procedure, shortened: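 Luminescent readout of luciferin produced by CYP3A4 (20 nM) dealkylation of Luciferin-PPXE, 25 uM (its KM). NADPH-driven reaction ran 60 min at RT after 10 min compound preincubation; data scaled to 57 uM ketoconazole as 100% inhibition.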

[8] = biological target: Cytochrome P450 3A4 (Homo sapiens) (UniProt P08684); experiment: qHTS Assay for Activators of Cytochrome P450 3A4 (AID 885); settings: recombinant CYP3A4, Luciferin-PPXE luminescence, 60 min; series mostly up to 57.1 µM; further: nearly all actives have a fitted effect of over 65% in size
Procedure, shortened: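 CYP3A4 activity: Luciferin-PPXE O-dealkylation, 25uM substrate, 200mM KPO4, RT throughout. Read-out is luciferase luminescence; higher values reflect activation.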

[9] = biological target: Cytochrome P450 2D6 (Homo sapiens) (UniProt P10635); experiment: qHTS Assay for Inhibitors and Substrates of Cytochrome P450 2D6 (AID 891); settings: recombinant CYP2D6, luciferin-ME EGE luminescence; series mostly up to 11.4 µM;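 further: luciferin methyl ether substrate demethylated by CYP2D6 with NADPH regeneration; on the % scale 0 is the no-effect control and ±100 the full control effect; nearly all actives have a fitted effect of over 60% in size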
Procedure, shortened: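 Luminescent read-out of luciferin formed by 5 nM human CYP2D6 demethylating 30 uM Luciferin-ME EGE (Km level) over 60 min at room temperature after NADPH regeneration addition. Data normalized to full inhibition by 1.43 uM quinidine.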

[10] = qHTS profiling of the MIPE4 collection as inhibitors of Plasmodium falciparum (3D7) proliferation (AID 743344; call rule not given here;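 further: scaled between DMSO vehicle wells and 0.29 µM artemisinin as full inhibition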); settings: P. falciparum 3D7 in erythrocytes, SYBR Green DNA fluorescence, 72 h; at 28.5 µM (top of the series)
Procedure, shortened: (§1)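 Parasite DNA was quantified by SYBR Green I fluorescence (ex 485, em 535 nm) after overnight lysis in saponin/Triton buffer at room temperature. Cultures at 0.3% parasitemia and 2.5% hematocrit were first exposed to compound for 72 h at 37 C; signals were normalised to artemisinin (0.29 uM) and vehicle wells.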

[11] = qHTS profiling of the MIPE4 collection as inhibitors of Plasmodium falciparum (DD2) proliferation (AID 743345; call rule not given here); settings: P. falciparum Dd2 in erythrocytes, SYBR Green DNA, 72 h; at 28.5 µM (top of the series)
Procedure, shortened: as §1

[12] = qHTS profiling of the MIPE4 collection as inhibitors of Plasmodium falciparum (DD2) proliferation (Rep 2) (AID 743346; call rule not given here); settings: P. falciparum Dd2 in erythrocytes, SYBR Green DNA, 72 h; at 28.5 µM (top of the series)
Procedure, shortened: as §1

[13] = qHTS profiling of the MIPE4 collection as inhibitors of Plasmodium falciparum (HB3) proliferation (AID 743347; call rule not given here;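 further: plate controls were DMSO vehicle wells for no effect and artemisinin wells for full effect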); settings: P. falciparum HB3 in erythrocytes, SYBR Green DNA, 72 h; at 28.5 µM (top of the series)
Procedure, shortened: as §1

Chain of DNA polymerase eta (Homo sapiens) (Q9Y253 whole entry, looked up): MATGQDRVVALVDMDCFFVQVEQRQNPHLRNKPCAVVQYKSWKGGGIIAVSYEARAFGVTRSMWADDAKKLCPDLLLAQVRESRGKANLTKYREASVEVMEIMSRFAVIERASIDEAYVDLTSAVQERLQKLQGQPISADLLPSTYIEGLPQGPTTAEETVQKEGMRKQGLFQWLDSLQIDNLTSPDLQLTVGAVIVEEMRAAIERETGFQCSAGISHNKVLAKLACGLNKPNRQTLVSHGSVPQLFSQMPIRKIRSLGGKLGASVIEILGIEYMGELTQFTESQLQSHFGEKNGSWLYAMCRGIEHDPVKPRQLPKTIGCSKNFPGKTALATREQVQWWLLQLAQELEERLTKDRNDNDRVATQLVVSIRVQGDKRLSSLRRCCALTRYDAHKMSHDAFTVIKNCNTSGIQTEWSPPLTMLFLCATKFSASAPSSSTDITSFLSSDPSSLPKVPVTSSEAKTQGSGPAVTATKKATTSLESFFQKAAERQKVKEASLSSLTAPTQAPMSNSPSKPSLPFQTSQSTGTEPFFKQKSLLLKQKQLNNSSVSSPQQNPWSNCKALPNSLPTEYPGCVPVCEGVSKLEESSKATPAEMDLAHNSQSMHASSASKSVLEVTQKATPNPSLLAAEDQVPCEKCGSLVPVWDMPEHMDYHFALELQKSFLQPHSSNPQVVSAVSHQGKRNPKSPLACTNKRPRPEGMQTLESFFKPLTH
Chain of Cytochrome P450 3A4 (Homo sapiens) (P08684 whole entry, looked up): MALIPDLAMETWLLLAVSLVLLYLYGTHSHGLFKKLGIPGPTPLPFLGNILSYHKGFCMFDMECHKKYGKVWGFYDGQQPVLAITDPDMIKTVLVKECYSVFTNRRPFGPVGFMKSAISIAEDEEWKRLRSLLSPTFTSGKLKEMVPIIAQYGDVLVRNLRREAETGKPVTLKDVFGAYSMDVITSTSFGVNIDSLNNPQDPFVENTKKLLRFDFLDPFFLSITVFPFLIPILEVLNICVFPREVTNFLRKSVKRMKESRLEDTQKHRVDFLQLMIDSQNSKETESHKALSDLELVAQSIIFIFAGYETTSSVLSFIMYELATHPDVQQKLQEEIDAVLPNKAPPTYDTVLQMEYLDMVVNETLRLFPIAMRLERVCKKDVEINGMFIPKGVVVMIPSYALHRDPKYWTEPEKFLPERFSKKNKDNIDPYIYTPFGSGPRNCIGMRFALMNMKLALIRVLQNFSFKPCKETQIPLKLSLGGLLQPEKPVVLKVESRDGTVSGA
Chain of Cytochrome P450 2C9 (Homo sapiens) (P11712 whole entry, looked up): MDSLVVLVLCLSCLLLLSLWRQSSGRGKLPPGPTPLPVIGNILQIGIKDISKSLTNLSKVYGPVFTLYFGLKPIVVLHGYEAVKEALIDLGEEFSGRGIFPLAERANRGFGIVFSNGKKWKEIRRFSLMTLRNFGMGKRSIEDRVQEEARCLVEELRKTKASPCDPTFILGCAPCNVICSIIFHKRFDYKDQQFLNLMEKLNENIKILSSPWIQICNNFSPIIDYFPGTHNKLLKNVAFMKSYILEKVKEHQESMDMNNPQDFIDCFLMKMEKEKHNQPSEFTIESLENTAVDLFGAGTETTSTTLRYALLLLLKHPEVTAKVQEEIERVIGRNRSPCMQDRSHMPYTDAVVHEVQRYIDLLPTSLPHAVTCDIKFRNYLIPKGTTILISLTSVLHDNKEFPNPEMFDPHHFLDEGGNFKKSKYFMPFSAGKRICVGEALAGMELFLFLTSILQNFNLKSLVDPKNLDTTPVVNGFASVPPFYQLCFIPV
Chain of DNA polymerase iota (Homo sapiens) (Q9UNA4 whole entry, looked up): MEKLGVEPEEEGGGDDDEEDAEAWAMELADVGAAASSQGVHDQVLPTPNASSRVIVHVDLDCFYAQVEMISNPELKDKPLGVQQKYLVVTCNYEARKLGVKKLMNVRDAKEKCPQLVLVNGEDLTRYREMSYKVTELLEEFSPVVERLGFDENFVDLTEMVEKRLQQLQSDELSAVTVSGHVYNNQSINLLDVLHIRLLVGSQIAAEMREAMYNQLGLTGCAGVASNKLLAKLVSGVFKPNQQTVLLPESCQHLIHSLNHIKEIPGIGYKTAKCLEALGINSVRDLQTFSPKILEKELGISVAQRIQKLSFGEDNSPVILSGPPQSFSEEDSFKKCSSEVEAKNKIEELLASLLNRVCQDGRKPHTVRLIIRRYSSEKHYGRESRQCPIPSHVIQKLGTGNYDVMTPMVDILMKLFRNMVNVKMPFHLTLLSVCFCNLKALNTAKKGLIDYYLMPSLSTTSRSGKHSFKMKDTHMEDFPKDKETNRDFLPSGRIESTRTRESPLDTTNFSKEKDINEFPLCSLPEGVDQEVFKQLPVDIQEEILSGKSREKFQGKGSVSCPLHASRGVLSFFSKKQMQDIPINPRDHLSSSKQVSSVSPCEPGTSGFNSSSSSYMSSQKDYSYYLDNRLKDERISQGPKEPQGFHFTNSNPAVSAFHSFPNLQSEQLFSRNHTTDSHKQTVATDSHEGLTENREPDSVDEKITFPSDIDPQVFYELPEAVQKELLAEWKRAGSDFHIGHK
Chain of Cytochrome P450 2D6 (Homo sapiens) (P10635 whole entry, looked up): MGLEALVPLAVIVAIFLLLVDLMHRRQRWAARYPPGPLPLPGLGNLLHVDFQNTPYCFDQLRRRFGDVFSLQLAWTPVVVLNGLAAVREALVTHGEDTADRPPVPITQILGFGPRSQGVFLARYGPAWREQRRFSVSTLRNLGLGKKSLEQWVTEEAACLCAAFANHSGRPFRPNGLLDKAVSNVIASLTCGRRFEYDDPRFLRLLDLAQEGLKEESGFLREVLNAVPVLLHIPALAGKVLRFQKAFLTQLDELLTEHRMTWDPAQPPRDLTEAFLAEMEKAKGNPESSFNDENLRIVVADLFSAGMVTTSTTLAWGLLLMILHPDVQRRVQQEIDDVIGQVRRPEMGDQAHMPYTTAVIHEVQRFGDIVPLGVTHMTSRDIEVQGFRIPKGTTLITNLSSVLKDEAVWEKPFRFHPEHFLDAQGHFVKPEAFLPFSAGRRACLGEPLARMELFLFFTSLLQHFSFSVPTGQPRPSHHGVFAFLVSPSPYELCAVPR
Chain of RecQ-like DNA helicase BLM (Homo sapiens) (P54132 whole entry, looked up): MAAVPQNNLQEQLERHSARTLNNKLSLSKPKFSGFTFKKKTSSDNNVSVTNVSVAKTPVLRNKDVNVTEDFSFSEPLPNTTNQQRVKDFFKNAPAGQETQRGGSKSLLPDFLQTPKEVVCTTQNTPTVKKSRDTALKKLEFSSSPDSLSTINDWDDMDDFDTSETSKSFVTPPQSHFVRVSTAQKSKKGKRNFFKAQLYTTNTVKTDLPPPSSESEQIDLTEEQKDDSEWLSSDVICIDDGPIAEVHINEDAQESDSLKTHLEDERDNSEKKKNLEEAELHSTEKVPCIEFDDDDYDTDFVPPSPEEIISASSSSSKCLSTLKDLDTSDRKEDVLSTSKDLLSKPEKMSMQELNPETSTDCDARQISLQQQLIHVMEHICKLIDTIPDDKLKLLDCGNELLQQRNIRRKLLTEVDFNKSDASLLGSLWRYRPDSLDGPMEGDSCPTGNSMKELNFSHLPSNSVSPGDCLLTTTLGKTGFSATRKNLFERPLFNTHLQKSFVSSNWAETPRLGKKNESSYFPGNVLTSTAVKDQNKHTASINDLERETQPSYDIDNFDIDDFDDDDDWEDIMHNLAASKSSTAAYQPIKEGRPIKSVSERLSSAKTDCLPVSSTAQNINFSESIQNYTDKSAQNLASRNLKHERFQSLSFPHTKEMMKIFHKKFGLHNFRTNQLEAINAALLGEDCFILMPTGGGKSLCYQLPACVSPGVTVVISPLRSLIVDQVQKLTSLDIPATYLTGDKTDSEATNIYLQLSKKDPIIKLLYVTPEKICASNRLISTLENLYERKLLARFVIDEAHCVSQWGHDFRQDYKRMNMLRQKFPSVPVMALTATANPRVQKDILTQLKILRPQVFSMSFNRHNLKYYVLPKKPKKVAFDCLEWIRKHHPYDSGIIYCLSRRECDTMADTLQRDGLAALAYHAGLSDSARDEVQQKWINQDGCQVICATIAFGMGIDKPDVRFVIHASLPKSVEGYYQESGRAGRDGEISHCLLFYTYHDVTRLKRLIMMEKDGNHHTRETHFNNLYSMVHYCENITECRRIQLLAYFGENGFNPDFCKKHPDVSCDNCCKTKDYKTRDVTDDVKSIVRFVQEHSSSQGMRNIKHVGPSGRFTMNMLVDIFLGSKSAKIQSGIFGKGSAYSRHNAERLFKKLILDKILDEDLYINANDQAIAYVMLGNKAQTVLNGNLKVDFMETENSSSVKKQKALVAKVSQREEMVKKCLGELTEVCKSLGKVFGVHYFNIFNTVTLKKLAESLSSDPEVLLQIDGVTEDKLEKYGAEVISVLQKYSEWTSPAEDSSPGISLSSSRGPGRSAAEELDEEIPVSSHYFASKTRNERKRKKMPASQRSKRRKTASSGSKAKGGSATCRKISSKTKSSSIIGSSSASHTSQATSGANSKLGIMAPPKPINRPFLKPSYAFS

O=C(c1cc2c(s1)CCC2)N1CCN(c2ccccc2)CC1
Potency [1]: 37.7 µM (active)
Potency [2]: 42.3 µM (active)

O=C(Nc1ccc(S(=O)(=O)Nc2nccs2)cc1)c1cc(-c2ccncc2)nc2ccccc12
Potency [3]: 67.5 µM (active)

C#Cc1ccc([C@@H]2C=C(C(=O)O)O[C@H](OCCCCO)C2)cc1
Potency [3]: 84.9 µM (active)

O=C1COc2c1ccc(O)c2O
Potency [1]: 33.6 µM (active)
Potency [2]: 6.7 µM (active)
Potency [3]: 9.53 µM (active)

CN1CCN(CCCNC(=O)c2ccc(/C=C3\Oc4ccccc4N(Cc4ccc(Cl)cc4)C3=O)cc2)CC1
Potency [1]: 42.3 µM (active)
Potency [3]: 19 µM (active)

Cc1cc(/C=N/Nc2ccc([N+](=O)[O-])cn2)c(C)n1-c1cccc(C(=O)O)c1
Potency [1]: 67 µM (active)
Potency [3]: 26.9 µM (active)

N#C/C(=C\C1=C(N2CCOCC2)C(=C\c2ccccc2)/CC1)C(=O)Nc1ccccc1F
Potency [4]: 38.3 µM (active)
Potency [3]: 30.1 µM (active)
Potency [5]: 21.5 µM (active)

ON=C1/C(=N\O)CC2(C/C1=N/O)OCCO2
Potency [1]: 59.7 µM (active)
Potency [3]: 30.1 µM (active)

CCOc1ccccc1C(=O)NCc1ccco1
Potency [5]: 19.2 µM (active)

COc1ccc(Cl)cc1-c1cc(C(=O)Nc2cc(OC)c(OC)c(OC)c2)[nH]n1
Potency [5]: 27.1 µM (active)

COC(=O)C1=C(C)N(Cc2ccccc2)[C@]23O[C@](C(=O)OC)(C(=O)N2C1c1ccccc1)C1CCCC(=O)C13 (some centres undefined)
Potency [6]: inactive
activity change, negative = inhibition [7]: -22.3% [at 11.4 µM] (inactive)
activity change, positive = activation [8]: -50.6% [at 11.4 µM] (inactive)
Potency [9]: inactive

COc1cccc(/C=C/C2=CC3(C)CC2(C)C(c2cccc(OC)c2)CC3=O)c1 (centres undefined)
Potency [6]: 3.16 µM (active)
Potency [7]: 3.98 µM (active)
activity change, positive = activation [8]: -78.1% [at 11.4 µM] (inactive)

COC(=O)[C@H](CCSC)NC(=O)C/C=C\[C@@H](C)CO
Potency [6]: inactive

COc1ccc(OC2C=CC(c3ccccc3)OC2CO)cc1 (centres undefined)
Potency [6]: inactive
Potency [7]: 3.98 µM (active)
activity change, positive = activation [8]: -66.9% [at 11.4 µM] (inactive)

CC(=O)NCC1CN(c2ccc(N3CCOCC3)c(F)c2)C(=O)O1 (centres undefined)
parasite growth, % of DMSO control [10]: 91.2%
parasite growth remaining, % of DMSO control (lower = more inhibition) [11]: 94.2%
parasite growth, % of control (lower = inhibition) [12]: 75.9%
growth, % of control [13]: 99%

CN[C@@H]1[C@@H](O[C@H]2[C@H](O[C@H]3[C@H](O)[C@@H](O)[C@H](N=C(N)N)[C@@H](O)[C@H]3N=C(N)N)O[C@@H](C)[C@]2(O)C=O)O[C@@H](CO)[C@H](O)[C@H]1O
parasite growth, % of DMSO control [10]: 93.9%
parasite growth remaining, % of DMSO control (lower = more inhibition) [11]: 105%
parasite growth, % of control (lower = inhibition) [12]: 118%
growth, % of control [13]: 86.4%

C/C(CCN1CCCCc2nc(C)c(C)cc21)=N\O[C@@H](C)c1cc(-c2c(C)cc(C)cc2C)no1
Potency [6]: 2.51 µM (active)
Potency [7]: 3.98 µM (active)
activity change, positive = activation [8]: -65.9% [at 11.4 µM] (inactive)

CC(C)(C)OC(=O)N[C@@H](Cc1ccc(O[S+](=O)([O-])c2cccc3cnccc23)cc1)C(=O)Nc1ccc(-c2ccccc2)cc1
parasite growth, % of DMSO control [10]: 5.81%
parasite growth remaining, % of DMSO control (lower = more inhibition) [11]: 8.82%
parasite growth, % of control (lower = inhibition) [12]: 13.9%
growth, % of control [13]: 4.11%

CC(C)=CCCC(C)=CCNCCNC1C2CC3CC(C2)CC1C3 (centres undefined)
parasite growth, % of DMSO control [10]: 4.83%
parasite growth remaining, % of DMSO control (lower = more inhibition) [11]: 6.17%
parasite growth, % of control (lower = inhibition) [12]: 13.8%
growth, % of control [13]: 2.71%

C=CC[C@@H]1C=C[C@H](O/N=C2\c3cc(OC)ccc3O[C@H](c3cccc(OC)c3)[C@H]2O)[C@H](CO)O1
Potency [6]: 0.398 µM (active)

Cc1ccc(S(=O)(=O)N[C@H]2COC(=O)C/C=C\[C@@H](C)COC(=O)C/C=C\[C@@H]2C)cc1
Potency [6]: inactive
Potency [7]: 3.16 µM (active)
activity change, positive = activation [8]: -68.8% [at 11.4 µM] (inactive)

Cc1cc(C)cc(C#CC2C=CC(Oc3ccc(C4CCCC4)cc3)C(CO)O2)c1 (centres undefined)
Potency [6]: inactive
Potency [7]: 3.98 µM (active)
activity change, positive = activation [8]: -81.6% [at 11.4 µM] (inactive)
Potency [9]: inactive

CC12C=C(/C=C/c3ccc(Br)cc3)C(C)(C1)C(c1ccc(Br)cc1)CC2=O (centres undefined)
Potency [6]: 2.51 µM (active)
Potency [7]: 3.98 µM (active)
activity change, positive = activation [8]: -72.7% [at 11.4 µM] (inactive)

CCOC(=O)[C@]1(C(NC(=O)OC)c2cccc(F)c2)CCCC1=O (some centres undefined)
Potency [6]: inactive
activity change, negative = inhibition [7]: -16.9% [at 11.4 µM] (inactive)

C=C(C)C(O)C(CC/C=C(\C)C(=O)OCC)OC (centres undefined)
Potency [6]: inactive
activity change, negative = inhibition [7]: -25.2% [at 11.4 µM] (inactive)

COc1ccc(S(=O)(=O)N(CCO)c2ccccc2CN(C)CC=Cc2ccc(Cl)cc2)cc1
parasite growth, % of DMSO control [10]: 6.17%
parasite growth remaining, % of DMSO control (lower = more inhibition) [11]: 26.4%
parasite growth, % of control (lower = inhibition) [12]: 18.1%
growth, % of control [13]: 9.71%

C[C@]1(COc2ccc(N3CCC(Oc4ccc(OC(F)(F)F)cc4)CC3)cc2)Cn2cc([N+](=O)[O-])nc2O1
parasite growth, % of DMSO control [10]: 81.7%
parasite growth remaining, % of DMSO control (lower = more inhibition) [11]: 82%
parasite growth, % of control (lower = inhibition) [12]: 90.2%
growth, % of control [13]: 88.7%

C[C@H]1CC[C@H]2C(=O)N[C@H](Cc3ccccc3)C(=O)N2[C@@H]1c1ccccc1
Potency [6]: inactive
Potency [7]: 2.51 µM (active)
activity change, positive = activation [8]: -99.1% [at 11.4 µM] (inactive)
